The list is not random: actives were taken first. Their share in the collection is about 11%.
AmpC inh no detg – blocks E. coli AmpC beta-lactamase in detergent-free assay; P00811; AmpC nitrocefin hydrolysis, absorbance 480 nm, 0.0001% Triton; Potency, µM (titrated, usually from 57.1 µM), usual class: inhibitors; 330,000 compounds, 0.52% hits; AID 485341; note: nearly all actives have a fitted effect of over 20% in size
Target sequence (P00811 whole entry, looked up): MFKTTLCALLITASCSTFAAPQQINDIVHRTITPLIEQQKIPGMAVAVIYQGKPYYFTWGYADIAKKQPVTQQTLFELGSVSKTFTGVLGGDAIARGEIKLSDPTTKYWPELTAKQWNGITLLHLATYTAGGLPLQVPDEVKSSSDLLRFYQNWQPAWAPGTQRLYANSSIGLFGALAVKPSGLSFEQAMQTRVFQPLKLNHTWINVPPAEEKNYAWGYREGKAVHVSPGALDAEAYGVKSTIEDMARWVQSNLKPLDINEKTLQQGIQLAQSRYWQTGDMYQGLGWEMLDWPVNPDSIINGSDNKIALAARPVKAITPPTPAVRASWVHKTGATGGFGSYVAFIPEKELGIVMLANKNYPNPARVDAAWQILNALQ
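20 mM phosphate pH 7.0 + 0.01% (detergent screen) or 0.0001% Triton X-100; 5.3 nM AmpC reagent; cpd preinc 15 min RT; nitrocefin (800 uM stock) to start; A480 q20 s × 4 min; Activity was normalised to no-enzyme and no-compound control wells.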
AmpC inh detg – AmpC beta-lactamase inhibition with detergent present; AmpC hydrolysis of nitrocefin, absorbance 480 nm, 0.01% Triton; Potency, µM (series often up to 114 µM), most hits filed as inhibitors; 370,000 compounds, 0.041% hits; AID 485294; note: nearly all actives have a fitted effect of over 25% in size
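20 mM phosphate pH 7.0 + 0.01% (detergent screen) or 0.0001% Triton X-100; 5.3 nM AmpC reagent; cpd preinc 15 min RT; nitrocefin (800 uM stock) to start; A480 q20 s × 4 min; Activity was normalised to no-enzyme and no-compound control wells.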
Pf growth 48h – P. falciparum growth inhibition at 48 hours (one generation) | P. falciparum luciferase growth in erythrocytes, 48 h | Potency, µM (top dose mostly 28.7 µM), usual class: inhibitors | 310,000 compounds, 5.9% hits
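Firefly luciferase activity from engineered P. falciparum reports growth; inhibitors lower the luminescent signal. Cultures contained 2% hematocrit erythrocytes at 0.1% final parasitemia.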
HCV inh – inhibitors of hepatitis C virus infection. Huh7.5.1 HCVcc-Cre infection, luciferase reporter, 44 h. Potency, µM (highest dose often 41.8 µM), hits mostly inhibitors. 340,000 compounds, 3.4% hits. AID 651820
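A cell-based infection assay in which seeded cells (1,000 per well) receive test compound after 4 h, are inoculated with HCVcc-Cre at approximately 0.5 moi, and are incubated 44 h before luminescence detection.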
Pf growth 96h – P. falciparum growth inhibition at 96 hours; P. falciparum luciferase reporter growth, 96 h; Potency, µM (highest dose often 28.7 µM), actives largely listed as inhibitors; 320,000 compounds, 6.9% hits; AID 504834
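Parasite growth measured via integrated firefly luciferase reporter in P. falciparum. Infected erythrocytes at 2% hematocrit, 0.05% parasitemia final were treated 96 hours at 37 C under 5% CO2, and luminescence was read.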
AMA1-RON2 inh – disrupts binding of P. falciparum AMA1 to RON2; AlphaScreen AMA1-biotinylated RON2 peptide binding; Potency, µM (highest dose often 58.2 µM), actives largely listed as inhibitors; 360,000 compounds, 0.2% hits; AID 720542; note: nearly all actives have a fitted effect of over 45% in size
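AMA1 (3D7) with his tag at 25 nM final met compounds first, then biotinylated RON2 peptide at 25 nM; detection used donor plus acceptor beads, 10 µg/mL apiece, read by AlphaScreen after 30 min at room temperature.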
Each line names hits and unclear results; the compound was inactive in the other large screens. Calls come from the whole dose curve; as a rule, active = well fitted curve in the direction sought with a large enough effect; inconclusive = small, poorly fitted or top-dose-only effect, or another doubt; inactive = no such curve, though single readings can be large; an effect the other way counts as inactive or inconclusive.

CC1=C(C)C(=O)C(CCCCC#CCCCC#CCO)=C(C)C1=O	Pf growth 48h 13µM, Pf growth 96h 9.3µM
CCc1ccccc1N1CC(c2nc3ccccc3n2CC(C)C)CC1=O (stereo not drawn)	none (no result: AmpC inh no detg, Pf growth 48h, HCV inh, Pf growth 96h, AMA1-RON2 inh)
Cn1cc(-c2cc3n(n2)CCC(=O)N3CC(=O)NCc2ccccc2)c2ccccc21	none (no result: AmpC inh no detg, Pf growth 48h, HCV inh, Pf growth 96h, AMA1-RON2 inh)
CCc1ccc(N=C2NC(=O)CS2)cc1	AmpC inh detg inconclusive, Pf growth 48h inconclusive, Pf growth 96h 9.3µM
CN(C)CCN(C)Cc1c2ccccc2c(CN(C)CCN(C)C)c2ccccc12	Pf growth 48h 6.6µM, HCV inh 4µM, Pf growth 96h 1.7µM
Cc1cc(-c2sccc2Br)nc(-n2cccc2)n1	HCV inh 12.6µM
CCC1CCc2sc(C(=O)NCC(c3ccccc3OC)N3CCCC3)cc2C1 (stereo not drawn)	Pf growth 48h 10µM, HCV inh 7.1µM, Pf growth 96h 9.3µM
CNc1nc(Oc2ccc(C(=O)OC)cc2)nc(SC)n1	Pf growth 48h 10.4µM
Cc1nc2nc(C)c(CCC(=O)NCc3ccccc3)c(C)n2n1	none (no result: AmpC inh no detg, Pf growth 48h, HCV inh, Pf growth 96h, AMA1-RON2 inh)
COc1ccc(C(=O)NCC(c2ccc(N(C)C)cc2)N2CCCC2)cc1 (stereo not drawn)	none (no result: AmpC inh no detg, Pf growth 48h, HCV inh, Pf growth 96h, AMA1-RON2 inh)
Cc1ccc(NC(=O)C2CCN(S(=O)(=O)c3ccc4[nH]c(=O)ccc4c3)CC2)cc1C	none (no result: AmpC inh no detg, Pf growth 48h, HCV inh, Pf growth 96h, AMA1-RON2 inh)
COc1cccc(-c2nc(-c3ccc4c(c3)-c3ccccc3S4(=O)=O)c(-c3ccccc3)[nH]2)c1OC	AmpC inh no detg inconclusive, Pf growth 48h 9.28µM, HCV inh inconclusive, Pf growth 96h inconclusive
COc1ccc(C2c3c(-c4cc(Cl)c(C)cc4O)n[nH]c3C(=O)N2Cc2cccnc2)cc1OC (stereo not drawn)	Pf growth 48h 3.3µM
Cc1ccc(CNC(=O)C2CCC(CNS(=O)(=O)c3ccc(C)cc3)CC2)cc1 (stereo not drawn)	none (no result: AmpC inh no detg, Pf growth 48h, HCV inh, Pf growth 96h, AMA1-RON2 inh)
O=C(c1ccco1)N1CCN(C(=O)c2ccc(-c3ccccc3Cl)o2)CC1	Pf growth 48h inconclusive, HCV inh 22.4µM
CCOC(=O)C1=C(C)NC(C)=C(C(=O)OCC)C1c1cccc([N+](=O)[O-])c1	none (no result: AmpC inh no detg, AmpC inh detg, Pf growth 48h, HCV inh, Pf growth 96h)
CCN(CC)c1ccc(/C=N/NC(=O)c2nnn(-c3nonc3N)c2C(C)C)c(O)c1	Pf growth 48h 3.7µM, HCV inh 1.1µM, Pf growth 96h 7.4µM
O=C(NC1CCS(=O)(=O)C1)c1cccc(S(=O)(=O)N2CCCCC2)c1 (stereo not drawn)	none (no result: Pf growth 96h)
O=C(Nc1cccc2ncccc12)c1ccc([N+](=O)[O-])o1	Pf growth 48h inconclusive, HCV inh 25.1µM
O=C(Nc1ccc2c(c1)CN(Cc1ccccc1O)CC2)C1CCCO1 (stereo not drawn)	Pf growth 48h inconclusive, Pf growth 96h 3.3µM

Bioassay records (PubChem BioAssay)
